# Test results reported in PubChem BioAssay (EPA / NIEHS).
# “And” between values parts separate entries of the source, which are not always exact repeats. Equal entries are not always repeated. Results filed as inconclusive are left out. More than one record can exist for a structure, and the calls need not agree. The source made the active and inactive calls. Rule for the calls: active = hit-call score of the fitted dose curve at least 0.9, where 1 is the maximum; inconclusive = response in the unintended direction; inactive = score below 0.9.
# Biological target: zebrafish Estrogen Receptor (ER1), esr1 (gene 259252) (UniProt P57717)
# Sequence (P57717 whole entry, looked up): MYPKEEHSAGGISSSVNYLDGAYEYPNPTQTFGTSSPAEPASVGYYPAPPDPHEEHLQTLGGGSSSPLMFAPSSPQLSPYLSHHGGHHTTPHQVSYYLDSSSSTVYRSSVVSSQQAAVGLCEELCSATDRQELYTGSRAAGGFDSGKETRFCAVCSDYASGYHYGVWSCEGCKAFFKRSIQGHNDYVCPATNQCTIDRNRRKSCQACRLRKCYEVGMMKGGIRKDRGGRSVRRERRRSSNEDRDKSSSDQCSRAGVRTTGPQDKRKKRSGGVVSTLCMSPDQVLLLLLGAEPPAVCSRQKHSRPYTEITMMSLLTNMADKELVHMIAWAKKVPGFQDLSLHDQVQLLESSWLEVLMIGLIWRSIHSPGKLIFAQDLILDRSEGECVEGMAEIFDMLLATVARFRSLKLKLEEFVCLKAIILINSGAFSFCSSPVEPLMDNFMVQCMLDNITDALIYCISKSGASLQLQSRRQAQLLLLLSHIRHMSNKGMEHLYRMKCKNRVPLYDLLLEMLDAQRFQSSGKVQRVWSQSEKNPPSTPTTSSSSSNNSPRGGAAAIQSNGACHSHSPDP
# Experiment: ATG_zfER1_XSP2: Attagene TRANS-FACTORIAL Multi-Species (XSP2) HepG2 Assay for zebrafish Estrogen Receptor (ER1) (AID 2283816)
# Method in brief: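 After 24 h compound exposure, RNA from transfected HepG2 cells was reverse-transcribed and reporter transcripts resolved by capillary electrophoresis. The TRANS format reads exogenous zebrafish ER1-Gal4 chimera activity on GAL4-UAS elements; gain of signal against DMSO.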
SMILES,AC50,outcome
Oc1ccc2c(c1)-c1ccccc1C2,14.7 µM (active) and 6.87 µM (active),–
Clc1nc(Cl)c(Cl)c(Cl)c1Cl,–,inactive
O=P(OC(CCl)CCl)(OC(CCl)CCl)OC(CCl)CCl,–,inactive

# Biological target: chicken Estrogen Receptor (ERa), ESR1 (gene 396099) (UniProt P06212)
# Sequence (P06212 whole entry, looked up): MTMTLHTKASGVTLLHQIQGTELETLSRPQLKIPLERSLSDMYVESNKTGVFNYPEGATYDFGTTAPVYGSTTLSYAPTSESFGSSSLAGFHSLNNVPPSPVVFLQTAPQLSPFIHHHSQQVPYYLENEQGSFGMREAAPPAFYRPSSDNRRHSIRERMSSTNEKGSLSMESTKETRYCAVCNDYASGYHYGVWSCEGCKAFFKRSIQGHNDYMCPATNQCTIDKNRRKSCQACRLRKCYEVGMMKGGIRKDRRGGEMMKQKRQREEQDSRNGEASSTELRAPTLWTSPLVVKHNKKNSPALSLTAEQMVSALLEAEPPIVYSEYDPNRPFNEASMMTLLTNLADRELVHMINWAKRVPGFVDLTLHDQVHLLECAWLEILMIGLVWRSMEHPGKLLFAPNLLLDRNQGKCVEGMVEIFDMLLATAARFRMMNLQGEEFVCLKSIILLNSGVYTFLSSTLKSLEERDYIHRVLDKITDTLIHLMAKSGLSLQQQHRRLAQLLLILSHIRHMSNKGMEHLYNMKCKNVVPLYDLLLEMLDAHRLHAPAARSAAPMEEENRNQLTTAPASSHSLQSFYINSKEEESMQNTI
# Experiment: ATG_chERa_XSP2: Attagene TRANS-FACTORIAL Multi-Species (XSP2) HepG2 Assay for chicken Estrogen Receptor (ERa) (AID 2283817);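 note: actives raise reporter signal above DMSO so AC50 reflects ER activation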
# Method in brief: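 Readout: fluorescent reporter-transcript fragments resolved by capillary electrophoresis after RT-PCR and HpaI cut. Chicken ERa-Gal4 fusion in transiently transfected HepG2, dosed for 24 h; activity taken as increase over DMSO baseline.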
SMILES,AC50,outcome
Oc1ccc2c(c1)-c1ccccc1C2,4.69 µM (active) and 2.17 µM (active),–
Clc1nc(Cl)c(Cl)c(Cl)c1Cl,26.6 µM (active) and 86.3 µM (active),–
O=P(OC(CCl)CCl)(OC(CCl)CCl)OC(CCl)CCl,–,inactive

# Test system: frog Estrogen Receptor (ER), gene 398734
# Experiment: ATG_frER1_XSP2: Attagene TRANS-FACTORIAL Multi-Species (XSP2) HepG2 Assay for frog Estrogen Receptor (ER) (AID 2283821);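 note: hits raise reporter mRNA above DMSO baseline so potency means agonist or activator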
# Method in brief: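 Reporter mRNA induction, detected as fluorescence after RT-PCR and capillary electrophoresis, is the endpoint; activity is fitted upward against DMSO. Cells are human liver HepG2 carrying transfected NR-Gal4 chimeras with GAL4-UAS-driven reporters, harvested 24 h post-dosing.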
SMILES,AC50,outcome
Oc1ccc2c(c1)-c1ccccc1C2,4.78 µM (active) and 2.89 µM (active),–
Clc1nc(Cl)c(Cl)c(Cl)c1Cl,100 µM (active),inactive
O=P(OC(CCl)CCl)(OC(CCl)CCl)OC(CCl)CCl,–,inactive
